Results reported in PubChem BioAssay (NCATS).
Records with an inconclusive call do not appear. Where a call stands in place of a potency, no number is given. The source made the active and inactive calls. Calls come from the whole dose curve; as a rule, active = well fitted inhibition curve with a large enough effect; inconclusive = small, poorly fitted or top-dose-only effect; inactive = flat fitted curve, though single readings scatter.

Experiment: Primary qHTS for inhibitors of nuclear receptor binding SET domain protein 2 (NSD2) in an isogenic RCH-ACV NSD2 p.E1099K mutant (9B) (AID 1645876); note: nearly all actives have a fitted effect of over 70% in size
Conditions: RCH-ACV (leukaemia line) NSD2 E1099K (9B) viability, CellTiter-Glo, 72 h; series mostly up to 44.9 µM

Row | Structure (SMILES) | Potency | activity change, negative = viability loss
1 | O=C(OC[C@H]1O[C@H](O[C@H]2CO[C@H](CO)[C@@H](O)[C@@H]2O)[C@H](O)[C@@H](O)[C@H]1O)c1ccccc1 | inactive | 
2 | CC1(C)COC(=O)[C@@H]1O[C@@H]1O[C@H](CO)[C@@H](O)[C@H](O)[C@H]1O | inactive | 
3 | CCOC(=O)C(CCc1ccccc1)NC(C)C(=O)N1Cc2ccccc2CC1C(=O)O (stereo not drawn) | inactive | 
4 | C=CC1(C)C=C2CC[C@H]3[C@@](C)(C(=O)O)CCC[C@]3(C)C2CC1 (stereo partly drawn) | inactive | 
5 | CN1CCN(C(=O)c2cc3cc(Cl)ccc3[nH]2)CC1 | inactive | 
6 | CC(=O)OCC1=C[C@@H]2OC(=O)C3=CO[C@@H](O[C@@H]4O[C@H](CO)[C@@H](O)[C@H](O)[C@H]4O)[C@H]1[C@@H]32 | inactive | 
7 | CC1(CO)CCCC2(C)C3COC(=O)C3=CC(O)C12 (stereo not drawn) | inactive | 
8 | CC(C/C=C/C(C)(C)O)C1CCC(C)(O)C(O)C1 (stereo not drawn) | inactive | 
9 | C=CC(C)(CC/C=C(\C)C(=O)OC)OC1OC(COC(=O)CC(C)(O)CC(=O)O)C(O)C(O)C1O (stereo not drawn) | inactive | 
10 | C/C=C/C=C/C(O)=C1/C(=O)[C@]2(C)C(=O)[C@@](C)(O)[C@H]1[C@H]([C@@]1(C)OC(=O)C(C)=C1O)[C@H]2C(=O)CC/C=C/C | inactive | 
11 | COC(=O)C1=COC(OC2OC(CO)C(O)C(O)C2O)C2C(COC(=O)/C=C/c3ccc(O)cc3)C(O)C(O)C12 (stereo not drawn) | inactive | 
12 | CC(=O)/C=C/C1C(C)CC(O[C@@H]2O[C@H](CO)[C@@H](O)[C@H](O)[C@H]2O)CC1(C)C (stereo partly drawn) | inactive | 
13 | COc1cc(C)c(C(=O)NC2C(C)OC(OC3CCC(C)C4C3C=C(C)C3/C(C)=C\CC/C(C)=C/C5(C)C=C(C(=O)O)C(C)CC56OC(=O)/C(=C(\O)C34C)C6=O)C(O)C2(C)O)c(O)c1 (stereo not drawn) |  | 4.33% [at 9.23 µM] (inactive)
14 | COC(=O)C1=COC(OC2OC(CO)C(O)C(O)C2O)C2C(COC(=O)/C=C/c3ccc(O)c(O)c3)C(O)C(O)C12 (stereo not drawn) | inactive | 
15 | CC(O)C1CCC2C3CCC4CC(OC5OC(C(=O)O)C(O)C(O)C5O)CCC4(C)C3CCC12C (stereo not drawn) | inactive | 
16 | COC(=O)C1(O)C(OC(C)=O)CCC2C3(CC(c4ccoc4)OC3=O)C(C)=CCC21C(=O)OC (stereo not drawn) | inactive | 
17 | CC(=O)C1CCC(=O)N1Cc1ccccc1 (stereo not drawn) | inactive | 
18 | CC(=O)O[C@@H]1[C@H](OC(C)=O)C[C@@]2(C)C(CC[C@@H](C)[C@]23Cc2c(O)cc4c(c2O3)CN([C@@H](CCC(=O)O)C(=O)O)C4=O)C1(C)C (stereo partly drawn) | inactive | 
19 | C[C@@H]1O[C@@H](O[C@H]2[C@H](O)[C@@H](O)[C@H](OC(=O)[C@]34CCC(C)(C)C[C@H]3C3=CCC5[C@@]6(C)CC[C@H](O[C@@H]7O[C@H](C(=O)O)[C@@H](O)[C@H](O)[C@H]7O)C(C)(C)C6CC[C@@]5(C)[C@]3(C)CC4)O[C@@H]2CO)[C@H](O)[C@H](O)[C@H]1O (stereo partly drawn) |  | -5.91% [at 9.23 µM] (inactive)
20 | CC1(C)CC2C(O)C3=C(CC(C)(O)C2C1)C(=O)OC3 (stereo not drawn) | inactive | 
21 | CC1=C[C@H](O)[C@H]2C(C)(C)CCC[C@]2(C)[C@@]1(O)CO | inactive | 
22 | CC1=C2C(=O)C=C(CO)C2C2OC(=O)C(CS(=O)(=O)O)C2C(OC(=O)Cc2ccc(O)cc2)C1 (stereo not drawn) | inactive | 
23 | C=C1[C@H](OC(C)=O)[C@H]2[C@@H](OC(C)=O)C(C)C[C@]2(OC(C)=O)C(=O)[C@H](C)/C=C/C(C)(C)C(=O)[C@H](OC(=O)C(C)C)[C@H]1OC(C)=O (stereo partly drawn) | inactive | 
24 | CC1(C)CC[C@]2(C(=O)O)CC[C@]3(C)C(=CCC4[C@@]5(C)CC[C@H](O)C(C)(C)C5CC[C@]43C)C2C1 (stereo partly drawn) | inactive | 
25 | CC(/C=C/C=C(\C)C(=O)O[C@@H]1O[C@H](CO[C@@H]2O[C@H](CO)[C@@H](O)[C@H](O)[C@H]2O)[C@@H](O)[C@H](O)[C@H]1O)=C\C=C\C=C(C)\C=C\C=C(/C)C(=O)O[C@@H]1C[C@](O)(C(=O)O)C[C@@H](O)[C@H]1OC(=O)/C=C/c1ccc(O)c(O)c1 |  | -6.13% [at 9.23 µM] (inactive)
26 | CC(=O)OCC1=CCC2C(C)(C)CCCC2(C)C12CCC(C)(CC(=O)O)O2 (stereo not drawn) | inactive | 
27 | CCC/C=C/C=C/C1CC(O)C(O)C(=O)C1CO (stereo not drawn) | inactive | 
28 | CC1(C)CC[C@]2(C(=O)O)[C@H](O)C[C@]3(C)C(=CCC4[C@@]5(C)CC[C@H](O[C@@H]6OC[C@@H](O)[C@H](O)[C@H]6O)[C@@](C)(C(=O)O)C5CC[C@]43C)[C@@H]2C1 (stereo partly drawn) | inactive | 
